Source: PubChem BioAssay (NCI)
The panel holds about 83,000 compounds, 20% with a hit somewhere; the sample as a whole holds those more often.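 Cell lines were cultured in 96-well plates, exposed to a single compound concentration, and assessed for percent growth 48 hours later.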 Unmarked numbers belong to inactive results. Activity calls are given as the source filed them. How the source made its calls: active means growth percent below 10; inactive means the rest.

Legend:
Experiment in all cases: NCI-60 one-dose screen, 48 h (100 = growth as untreated, 0 = no growth, -100 = all killed)
Details in all cases: 10 µM unless noted
HCT-15 colon = system: HCT-15 colon
HT29 colon = system: HT29 colon
SNB-75 CNS = system: SNB-75 CNS
SNB-19 CNS = system: SNB-19 CNS
U251 CNS = system: U251 CNS
PC-3 prostate = system: PC-3 prostate
SK-MEL-5 melanoma = system: SK-MEL-5 melanoma
UACC-62 melanoma = system: UACC-62 melanoma
LOX IMVI melanoma = system: LOX IMVI melanoma
SK-MEL-28 melanoma = system: SK-MEL-28 melanoma
SK-MEL-2 melanoma = system: SK-MEL-2 melanoma
SN12C renal = system: SN12C renal
UO-31 renal = system: UO-31 renal
TK-10 renal = system: TK-10 renal
ACHN renal = system: ACHN renal
CAKI-1 renal = system: CAKI-1 renal
A498 renal = system: A498 renal
MOLT-4 leukemia = system: MOLT-4 leukemia
EKVX NSCLC = system: EKVX NSCLC
CCRF-CEM leukemia = system: CCRF-CEM leukemia

Compound | growth (HCT-15 colon) | growth (HT29 colon) | growth (SNB-75 CNS) | growth (SNB-19 CNS) | growth (U251 CNS) | growth (PC-3 prostate) | growth (SK-MEL-5 melanoma) | growth (UACC-62 melanoma) | growth (LOX IMVI melanoma) | growth (SK-MEL-28 melanoma) | growth (SK-MEL-2 melanoma) | growth (SN12C renal) | growth (UO-31 renal) | growth (TK-10 renal) | growth (ACHN renal) | growth (CAKI-1 renal) | growth (A498 renal) | growth (MOLT-4 leukemia) | growth (EKVX NSCLC) [%] | growth (CCRF-CEM leukemia)
Clc1ccc2[nH]c3c(NCCCN4CCOCC4)ncnc3c2c1 | 84.1% | 18.6% | 85% | 92.9% | 69.6% | 75.6% | 67% | 80.1% | 64.5% | 91.2% | 94.5% | 82.5% | 57.2% | 78.3% | 45.1% | 75.9% | 58.4% | 53.5% | – | –
COc1cc2c(cc1OC)-c1ccc3cc4c(cc3c1N(CCN(C)C)C2)OCO4 | 56.7% | -45.8% (active) | -5.56% (active) | 8.26% (active) | -42.9% (active) | 0.178% (active) | -10.9% (active) | 3.42% (active) | -83.2% (active) | 43.7% | 36% | – | 24.2% | 16.6% | – | – | -33.8% (active) | 0.14% (active) | 25.4 | -1.03% (active)
O=C(Nc1cccc2[nH]c(C(F)(F)F)nc12)c1cc(Cl)ccc1Cl | 29.2% | 52.1% | 75.6% | 32.3% | 15.8% | 15.5% | -47.5% (active) | 20.5% | 38.1% | 44.3% | -4.53% (active) | 28.7% | -3.23% (active) | 4.93% (active) | 48.1% | 31.3% | -7.02% (active) | 17.9% | – | 22.7%
CO[C@H]1/C=C/O[C@@]2(C)Oc3c(C)c(O)c4c(c3C2=O)C(=O)C(/C=N/N(c2ccccc2)c2ccccc2)=C(NC(=O)/C(C)=C\C=C\[C@H](C)[C@H](O)[C@@H](C)[C@@H](O)[C@@H](C)[C@H](OC(C)=O)[C@@H]1C)C4=O | -20.3% (active) | -12.7% (active) | 19.6% | 19.1% | -72.7% (active) | -2.79% (active) | -88.2% (active) | -71.1% (active) | -81.1% (active) | -58.3% (active) | -60.8% (active) | -49.2% (active) | -19.3% (active) | -1.72% (active) | -33% (active) | -4.42% (active) | -5.29% (active) | 3.36% (active) | – | 1.62% (active)
NC(=S)N/N=C/C(=O)O | 93.7% | 80% | 99.2% | 108% | 102% | 70% | 103% | 106% | 93.3% | 111% | 85.3% | 90.4% | 38.8% | 111% | 91.2% | 88.5% | 80.3% | 44% | – | 24.3%
CCCCCCCCCCCCCCCCCC1=NCCN1C(=O)OCCO | -8.42% (active) | -47.6% (active) | 45.1% | 75.9% | -46% (active) | 28.4% | 80.3% | 59.6% | 27.8% | 61.3% | 76.8% | – | 29.5% | -65.4% (active) | 38.4% | – | 89.1% | 8.42% (active) | 83.4 | -2.98% (active)
NS(=O)(=O)Oc1ccc(NC(=O)C23CC4CC(CC(C4)C2)C3)cc1Cl | 101% | 103% | 84.3% | 90.9% | 96% | 94.5% | 91.1% | 86.8% | 82.9% | 104% | 99.9% | – | 63.4% | 100% | 96.1% | 89% | – | 82.3% | 93 | 73.6%
COc1ccc(-c2nnc(SCC(=O)NC3=NN=C(c4ccccc4)CS3)o2)cc1 | 106% | 96.1% | 88.1% | 90.8% | 87.2% | 86.8% | 107% | 95.2% | 101% | 109% | 103% | – | 88.1% | 106% | 99.6% | – | 86.4% | 83.9% | 101 | 90.8%
COc1ccc(-c2nc3sc4c(c3c(=O)[nH]2)CCCC4)c2ccccc12 | 6.37% (active) | -0.244% (active) | -25.5% (active) | 36% | 6.38% (active) | 11.7% | 18.1% | 24.4% | 26.9% | -5.17% (active) | 29.4% | 36.2% | 24.8% | 38.3% | -32.5% (active) | 9.7% (active) | -24.4% (active) | 14.2% | – | 12.5%
CN(CCC(=O)/C(=C\c1ccccc1)c1ccc(Cl)cc1)Cc1ccccc1 | 2.09% (active) | 9.63% (active) | 60.3% | 23% | -10.3% (active) | 45% | 58.7% | -36.6% (active) | -58.3% (active) | 9.17% (active) | 58.4% | -9.91% (active) | -40.9% (active) | 51.8% | -43.3% (active) | 22.5% | 46.1% | 6.05% (active) | – | -7.82% (active)
CC(C)n1nc(C#Cc2cccc3cc(-c4cccc(C(F)(F)F)c4)ncc23)c2c(N)ncnc21 | 64.3% | 29.7% | -4.27% (active) | 99.6% | 63.6% | 59.6% | 85.1% | 66.6% | 58.1% | 83.3% | 42.8% | – | 82% | 85.1% | 68.7% | 86.8% | 83.5% | 43.2% | 93.6 | 39.5%
Nc1c(C(=O)c2ccccc2)nnc2ncnn12 | 111% | 100% | 96.9% | 105% | 95.8% | 97.9% | 98.6% | 99.7% | 101% | 133% | 92% | 101% | 101% | 96% | 122% | 104% | 71.2% | 95.8% | – | 98.4%
O=c1[nH]nc(-c2ccc(Cl)cc2)cc1Cc1ccccc1 | 103% | 108% | 88.3% | 101% | 92.5% | 90.9% | 105% | 79.3% | 93.4% | 114% | 101% | – | 61.7% | 109% | 92.7% | – | 110% | 79.6% | 86 | 81.6%
N#Cc1c(N)nc2c(nnn2-c2cccc(C(F)(F)F)c2)c1N | 86.3% | 86% | 82.6% | 93.1% | 85.2% | 86.8% | 87.9% | 88.5% | 94.7% | 111% | 91.2% | 87.7% | 58.2% | 90.2% | 87.7% | 77.2% | 97.7% | 75.8% | – | 87.9%
N#C/C=C(\c1ccc([N+](=O)[O-])cc1)n1nnc2cc(Cl)c(Cl)cc21 | -39.1% (active) | 3.93% (active) | 18.1% | 41.5% | 11.8% | -12.5% (active) | 38.5% | 3.91% (active) | -79.9% (active) | 43.2% | 65.8% | – | -70.9% (active) | -16.2% (active) | -85% (active) | 40.9% | – | 22.4% | 38.6 | 9.49% (active)
Cc1ccccc1NC(=O)CN(C)C | 105% | 90.9% | 92.6% | 98.8% | 104% | 98.3% | 105% | 99.3% | 99.9% | 96.9% | 84.8% | 97% | 81.2% | 86.8% | 99.6% | 103% | 83.8% | 94.2% | – | 107%
N#Cc1c(NC(=O)c2ccc(Br)cc2)sc2c1CCCC2 | 22.2% | 15.8% | 13.6% | 38.5% | 31.2% | 28.9% | 9.6% (active) | 29.1% | 38.7% | 59% | 37% | – | 63% | 72.7% | 47.6% | 54.3% | – | 32.5% | 37 | 20.4%
